Here are results for seven compounds from PubChem BioAssay (NCATS).

Results filed as inconclusive are left out. Calls of active or inactive are those of the source. Unless noted, calls follow the shape of the dose curve; as a rule, active = well fitted curve in either direction with a large enough effect (not every such curve was filed as active); inconclusive = small, poorly fitted or top-dose-only effect, or another doubt; inactive = flat fitted curve, though single readings scatter. A value given as a limit tells only on which side of the number the result lay.

The target in experiment [1] is Lysosomal acid glucosylceramidase (Homo sapiens) (UniProt P04062). The experiment is described as follows: Glucocerebrosidase-p2 (AID 348; in the data active = potency below about 10 µM; also: potency is read from the fitted curve at half-maximal effect). The note with it: purified GBA, blue fluorogenic substrate, 40 min. The gist of the method:
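Compounds titrated from 0.6 nM upwards against 0.2 nM enzyme in pH 5.9 citric acid/KH2PO4, taurocholate, tween-20; blue fluorogenic substrate 80 uM, 40 min room temperature, stopped and read Ex 365/Em 440 for AC50.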

Experiment [2] can be described thus: AP1 Signaling Pathway (AID 357). Also: % is scaled to controls: 0 for no effect and ±100 for the full control effect. The note with it: ME-180 AP-1-bla reporter, EGF-induced, beta-lactamase ratio, 5 h; at 7.69 µM (top of the series) unless noted. The gist of the method: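 Titration-series screen for positive or negative modulators of EC50 EGF-induced signaling in ME-180 cells carrying an AP-1-driven beta-lactamase reporter. After 5 hours at 37 degrees Celsius, CCF4 460nm/530nm emission ratio gave %Activity; AC50 values derived.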

Experiment [3] addresses Cytochrome P450 1A2 (Homo sapiens) (UniProt P05177). The experiment is described as follows: p450-cyp1a2 (AID 410; calls by dose curve; also: potency is read from the fitted curve at half-maximal effect;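 as to activity change, negative = inhibition: -100% = full effect of reference inhibitor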). The note with it: recombinant CYP1A2, luciferin-ME demethylation, luminescence; series mostly up to 57 µM. The gist of the method:
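Inhibition was calculated relative to 57 uM furafylline (full inhibition). The reaction used human CYP1A2 at 20nM with Luciferin-ME at its Km, 100uM, driven by an NADPH-regenerating system for 60 min at room temperature.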

Experiment [4] can be described thus: NFAT Signaling Pathway (AID 444).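 Also: carbachol stimulus at about its EC50 of 1 µM final; % is scaled to controls: 0 for no effect and ±100 for the full control effect.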 The note with it: Jurkat NFAT-bla M1, carbachol, beta-lactamase ratio, 5 h; at 7.69 µM (top of the series) unless noted. The gist of the method: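 Jurkat cells with NFAT-driven β-lactamase reporter and co-expressed M1 receptor, stimulated with carbachol (final 1 uM, ~EC50), compound titration, 5 h at 37 °C. CCF4 loaded 1 h at RT; 460/530 nm ratio gave %activity and AC50.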

Experiment [5] can be described thus: Stat Signaling Pathway (AID 446).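 Also: ME-180 cervical cancer cells given 40 pM IL-6 alongside compound; SIE-controlled beta-lactamase reporter measured as 460/530 nm FRET emission ratio; % is scaled to controls: 0 for no effect and ±100 for the full control effect.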 The note with it: ME-180 (cervical carcinoma) SIE beta-lactamase reporter, IL-6 stimulated, 5 h; at 7.69 µM (top of the series) unless noted. The gist of the method:
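ME-180 SIE-bla cells; overnight plating; cpd + IL-6 40 pM, 5 h, 37 C; LiveBLAzer 2.5 h RT; 460/530 nm emission ratio. Normalized to 300 pM IL-6 and 125 nM JAK inhibitor controls.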

Experiment [6] has as its target Glucocorticoid receptor (Homo sapiens) (UniProt P04150). Nature of the experiment: GR-EFC Redistribution (AID 451; calls by dose curve; also: potency is read from the fitted curve at half-maximal effect). The note with it: CHO-K1 GR-EFC translocation, beta-gal luminescence, 2 h. The gist of the method:
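CHO-K1 cells expressing nuclear EA and GR-ED fragments of b-gal; compounds titrated up to 46 uM final, 2 h at 37 C. GR nuclear translocation read as complemented b-gal luminescence after 1 h RT detection.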

The target in experiment [7] is Mitogen-activated protein kinase 10 (Mus musculus) (UniProt Q61831). The experiment is described as follows: JNK3 AlphaScreen Assay (AID 530).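 Also: kinase came from lysate of stimulated human HepG2 cells; signal reports phosphorylation of biotinylated GST-cJun 1-79 at Ser73 with 10 µM ATP; % is scaled to controls: 0 for no effect and ±100 for the full control effect.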 The note with it: JNK3 lysate, c-Jun phosphorylation; series mostly up to 57.1 µM. The procedure, abridged:
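qHTS format: compounds tested as titrations against IL-1beta/TNF-alpha-activated HepG2 lysate JNK3 with biotin-GST-cJun substrate and 10 uM ATP at room temperature. Loss of anti-phospho-cJun AlphaScreen signal indicates inhibition.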
(In general: In Alpha technology, singlet oxygen from a donor bead excites a nearby acceptor bead.)

Experiment [8] has as its target 3',5'-cyclic-AMP phosphodiesterase 4B (Homo sapiens) (UniProt Q07343). The experiment is described as follows: qHTS Assay for Inhibitors of PDE-IV (AID 607; active = well fitted activation curve with a large enough effect in the main read-out, with a control signal flat, not every such curve was filed as active; also: % of control where 0% means no effect). The note with it: HEK293 ACTOne CNG channel cells, membrane potential fluorescence; series mostly up to 22.9 µM. The gist of the method:
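ACTOne HEK293 cells carry a modified cAMP-gated CNG channel and express endogenous PDE4; plated 1000 cells/well, compounds up to 22.9 uM final. Membrane-potential dye fluorescence (ex 535/em 590) was read; parental cells received 10 uM forskolin + 100 uM RO 20-1724.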
A general note: In qHTS, concentration-response curves come from the screen itself.

The nature of experiment [9]: qHTS Assay for Lipid Storage Modulators (AID 1519; calls by dose curve). The note with it: Drosophila S3 cells, BODIPY lipid droplet/cell ratio, laser cytometry, cells loaded with oleic acid; for activity change, negative = inhibition: at 57.5 µM (top of the series). The gist of the method: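 Cells seeded at 5,000 per well were treated with compounds over a concentration series and loaded with oleic acid (400 uM, as added). Lipid droplet fluorescence (488 nm excitation, 500-530 nm channel) was read by laser-scanning cytometry and normalized to 20 uM Triacsin C.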

The nature of experiment [10]: Primary qHTS for small molecule stabilizers of the endoplasmic reticulum resident proteome: Secreted ER Calcium Modulated Protein (SERCaMP) assay (AID 1508630; active = well fitted inhibition curve with a large enough effect; also: % is scaled to controls: 0 for no effect and ±100 for the full control effect). The note with it: SH-SY5Y GLuc-SERCaMP (Gaussia luciferase released on ER calcium loss) secretion, thapsigargin, luminescence; series mostly up to 38.4 µM. The gist of the method: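 GLuc-SERCaMP-expressing SH-SY5Y cells, pretreated 16 h with compound, are challenged with thapsigargin to empty ER calcium stores; after 4 h, coelenterazine is added directly to the medium and luminescence is imaged.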

Where [11] appears, read: measured here: cell count channel max response.
The mark [12] stands for this setting: measured here: lipid channel max response.

Cytochrome P450 1A2 (Homo sapiens), sequence (P05177 whole entry, looked up): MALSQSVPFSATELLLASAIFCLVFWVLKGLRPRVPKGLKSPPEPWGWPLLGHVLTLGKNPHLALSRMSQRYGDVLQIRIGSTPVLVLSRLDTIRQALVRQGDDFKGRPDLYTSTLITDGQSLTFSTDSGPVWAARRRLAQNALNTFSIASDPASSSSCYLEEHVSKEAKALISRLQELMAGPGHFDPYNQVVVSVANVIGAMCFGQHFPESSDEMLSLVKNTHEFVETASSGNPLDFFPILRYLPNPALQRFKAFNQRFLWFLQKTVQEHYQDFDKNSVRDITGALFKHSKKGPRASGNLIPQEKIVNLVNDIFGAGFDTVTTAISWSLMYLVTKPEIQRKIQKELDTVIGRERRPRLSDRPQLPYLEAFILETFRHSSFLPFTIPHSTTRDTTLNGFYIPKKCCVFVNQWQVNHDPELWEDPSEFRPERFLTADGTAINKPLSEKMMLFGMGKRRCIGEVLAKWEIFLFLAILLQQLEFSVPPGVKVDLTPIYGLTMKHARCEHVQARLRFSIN
Glucocorticoid receptor (Homo sapiens), sequence (P04150 whole entry, looked up, the tested form may be a part): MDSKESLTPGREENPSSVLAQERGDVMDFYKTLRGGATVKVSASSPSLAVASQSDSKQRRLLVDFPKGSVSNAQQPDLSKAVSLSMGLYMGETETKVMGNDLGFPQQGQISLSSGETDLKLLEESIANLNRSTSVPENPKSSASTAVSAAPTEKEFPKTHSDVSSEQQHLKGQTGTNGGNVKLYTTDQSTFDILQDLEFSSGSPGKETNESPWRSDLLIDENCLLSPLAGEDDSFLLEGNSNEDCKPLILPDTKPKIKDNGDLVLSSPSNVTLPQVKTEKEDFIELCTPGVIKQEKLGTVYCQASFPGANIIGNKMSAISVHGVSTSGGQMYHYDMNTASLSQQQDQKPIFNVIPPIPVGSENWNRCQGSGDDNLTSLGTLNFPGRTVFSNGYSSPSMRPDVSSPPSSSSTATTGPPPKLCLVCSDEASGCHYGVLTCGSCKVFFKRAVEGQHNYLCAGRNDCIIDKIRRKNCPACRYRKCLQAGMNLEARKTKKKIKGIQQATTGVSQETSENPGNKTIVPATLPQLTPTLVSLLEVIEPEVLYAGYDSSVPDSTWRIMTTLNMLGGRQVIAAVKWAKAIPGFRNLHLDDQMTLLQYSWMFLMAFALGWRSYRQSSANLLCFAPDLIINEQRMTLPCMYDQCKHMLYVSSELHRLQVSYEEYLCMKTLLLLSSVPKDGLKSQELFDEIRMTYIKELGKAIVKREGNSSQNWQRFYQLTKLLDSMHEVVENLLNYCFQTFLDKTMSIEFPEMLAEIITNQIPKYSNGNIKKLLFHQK
Lysosomal acid glucosylceramidase (Homo sapiens), sequence (P04062 whole entry, looked up): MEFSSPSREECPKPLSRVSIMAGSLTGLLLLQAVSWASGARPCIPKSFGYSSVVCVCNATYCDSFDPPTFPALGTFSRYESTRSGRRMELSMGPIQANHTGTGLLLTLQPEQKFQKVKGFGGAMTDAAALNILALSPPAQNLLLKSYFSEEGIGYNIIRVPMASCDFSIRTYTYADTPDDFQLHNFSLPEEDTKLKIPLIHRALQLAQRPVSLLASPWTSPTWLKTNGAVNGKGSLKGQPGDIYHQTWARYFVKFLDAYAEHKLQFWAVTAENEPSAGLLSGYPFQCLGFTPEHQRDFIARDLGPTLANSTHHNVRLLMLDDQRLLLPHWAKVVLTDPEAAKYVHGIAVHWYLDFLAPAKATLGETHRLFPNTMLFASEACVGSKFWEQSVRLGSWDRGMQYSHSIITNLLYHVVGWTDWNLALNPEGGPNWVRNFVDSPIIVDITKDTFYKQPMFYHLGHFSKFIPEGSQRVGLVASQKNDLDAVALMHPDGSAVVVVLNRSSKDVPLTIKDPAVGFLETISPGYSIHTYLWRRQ
3',5'-cyclic-AMP phosphodiesterase 4B (Homo sapiens), sequence (Q07343 whole entry, looked up): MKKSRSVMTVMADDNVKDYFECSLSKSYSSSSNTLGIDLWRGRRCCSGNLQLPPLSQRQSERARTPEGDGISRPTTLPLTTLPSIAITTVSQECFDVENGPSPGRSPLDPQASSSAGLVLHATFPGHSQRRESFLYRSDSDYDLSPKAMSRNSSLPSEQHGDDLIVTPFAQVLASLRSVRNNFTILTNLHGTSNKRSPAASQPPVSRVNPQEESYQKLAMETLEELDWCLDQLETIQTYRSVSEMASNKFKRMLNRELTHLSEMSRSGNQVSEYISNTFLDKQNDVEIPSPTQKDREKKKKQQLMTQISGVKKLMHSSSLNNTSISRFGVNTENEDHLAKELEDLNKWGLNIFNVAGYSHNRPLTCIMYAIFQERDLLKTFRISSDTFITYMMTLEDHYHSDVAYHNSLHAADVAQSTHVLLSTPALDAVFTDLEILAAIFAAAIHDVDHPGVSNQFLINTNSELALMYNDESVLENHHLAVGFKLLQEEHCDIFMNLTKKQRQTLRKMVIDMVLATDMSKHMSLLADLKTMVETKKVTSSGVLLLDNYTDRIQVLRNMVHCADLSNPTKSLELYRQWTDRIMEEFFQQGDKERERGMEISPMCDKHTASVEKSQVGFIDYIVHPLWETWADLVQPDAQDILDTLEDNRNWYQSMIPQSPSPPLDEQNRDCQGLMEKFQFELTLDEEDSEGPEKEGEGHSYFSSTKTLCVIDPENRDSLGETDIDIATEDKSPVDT

Consider `CS(=O)(=O)N1CCC2(CCCN(C(=O)Nc3ccccc3)C2)CC1`, for which the Potency is > 11.4 µM (inactive) in experiment [1], 15.8 µM (active) in experiment [3] and > 46 µM (inactive) in experiment [6]. Besides, the values for the activity change, negative = inhibition in experiment [2], in experiment [4] and in experiment [9] were -5.5% (inactive), 11% (inactive) and 1.48% (inactive), respectively. For the same compound, the activity, negative = inhibition in experiment [5] is 3.16% (inactive). Also, the result in experiment [7] was inactive. In addition, the Potency result in [8] and in experiment [10] was “inactive” throughout. Besides, the max response is 3.7% in experiment [9] (setting [11]) and 9.01% in experiment [9] (setting [12]).

Take `O=C(c1cnccn1)N1CCC2(CCN(Cc3nccs3)CC2)CC1`: the Potency was > 11.4 µM (inactive) in experiment [1] and > 46 µM (inactive) in experiment [6]. Moreover, the activity change, negative = inhibition in experiment [2] is 2.79% (inactive); in experiment [4], 9.93% (inactive); in experiment [9] it was 2.95% (inactive). The Potency result in experiment [3], in [8] and in [10] was “inactive” throughout. For the same compound, the activity, negative = inhibition in [5] was 3.3% (inactive). For the same compound, the compound was classed as inactive in [7]. Besides, the max response is -0.576% in experiment [9] (setting [11]) and 4.52% in experiment [9] (setting [12]).

`COc1ccc(NC(=O)N2CC3(CCN(S(C)(=O)=O)CC3)C2)cc1`: the Potency was > 11.4 µM (inactive) in experiment [1] and > 46 µM (inactive) in experiment [6]. In addition, the activity change, negative = inhibition in experiment [2] is -11.2% (inactive); in [4], 24.5% (inactive); in [9] it was 4.64% (inactive). For the same compound, the Potency result in experiment [3], in experiment [8] and in experiment [10] was “inactive” in each case. Besides, the activity, negative = inhibition in experiment [5] was 5.18% (inactive). In addition, the compound was called inactive in [7]. The figures for the max response in experiment [9] (setting [11]) and in [9] (setting [12]) were -10.6% and -5.17%, respectively.

Consider `CN1CCCC2(CCN(C(=O)c3cccn3C)CC2)C1`, for which the Potency in experiment [1] is > 11.4 µM (inactive); in [6], > 46 µM (inactive). The activity change, negative = inhibition in [2] is -4.17% (inactive); in [4], -4.14% (inactive); in experiment [9] it was 1.86% (inactive). The Potency result in [3], in experiment [8] and in experiment [10] was “inactive” throughout. Moreover, the activity, negative = inhibition in experiment [5] was 7.29% (inactive). In addition, in experiment [7], the compound was classed as inactive. The max response in [9] (setting [11]) was 11.8%; in experiment [9] (setting [12]), 16.9%.

As to `O=C(Nc1cccc(F)c1)N1CC2(CCN(C(=O)c3csnn3)CC2)C1`, the Potency is > 11.4 µM (inactive) in experiment [1] and > 46 µM (inactive) in [6]. The activity change, negative = inhibition in experiment [2] was -24.7% (inactive); in experiment [4], 16.8% (inactive); in [9] it was 5.27% (inactive). Further, the Potency entry in experiment [3], in experiment [8] and in experiment [10] was “inactive” each time. Moreover, in [5], the activity, negative = inhibition was -8.23% (inactive). Moreover, the compound was classed as inactive in experiment [7]. The max response in [9] (setting [11]) was 2.11%; in [9] (setting [12]), 8.72%.

Turning to `CN1CC[C@@]2(CCCN(C(=O)c3cccc(F)c3)C2)C1`, the Potency in [1] is > 11.4 µM (inactive); in experiment [6], > 46 µM (inactive). The activity change, negative = inhibition was -5.96% (inactive) in experiment [2], -2.53% (inactive) in experiment [4] and 3.45% (inactive) in [9]. Besides, the Potency entry in [3], in experiment [8] and in experiment [10] was “inactive” in each case. In addition, the activity, negative = inhibition in experiment [5] was -8.35% (inactive). Besides, the result in [7] was inactive. Also, the results for the max response in experiment [9] (setting [11]) and in experiment [9] (setting [12]) were 3.46% and 12.3%, respectively.

For `CC(=O)N1CCC2(CC1)CN(Cc1ccccc1)C2`, the results for the Potency in [1] and in [6] were > 11.4 µM (inactive) and > 46 µM (inactive), respectively. Besides, the activity change, negative = inhibition was 9.85% (inactive) in experiment [2], 0.306% (inactive) in [4] and -0.469% (inactive) in experiment [9]. Besides, the Potency result in experiment [3], in experiment [8] and in experiment [10] was “inactive” in each case. Also, the activity, negative = inhibition in [5] was -5.51% (inactive). The call in [7] was inactive. For the same compound, the max response in [9] (setting [11]) was -1.63%; in [9] (setting [12]), -1.86%.
